Potency data for one compound are collected here from PubChem BioAssay AID624312 (National Center for Advancing Translational Sciences (NCATS), 2012).

Results filed as inconclusive are left out. Active and inactive are the calls of the source. Calls follow the shape of the dose curve; as a rule, active = well fitted inhibition curve with a large enough effect; inconclusive = small, poorly fitted or top-dose-only effect; inactive = no such curve, though single readings can be large or run the other way.

This test has as its target Peptidyl-prolyl cis-trans isomerase NIMA-interacting 1 (Homo sapiens) (UniProt Q13526). Description: qHTS Assay to Find Inhibitors of Pin1: Hit Validation using Tamra Binding. To be noted: Pin1 Tamra-peptide displacement, fluorescence polarization, 10 min. The source says:
The unique chemical properties of Pro allow for the adoption of two completely distinct amide bond conformations (cis and trans). Peptidyl-prolyl cis/trans isomerases (PPIases) are evolutionary conserved enzymes that catalyze cis/trans isomerization of peptidyl-prolyl peptide bonds. Distinct from all other PPIases such as cyclophilins and FK506-binding proteins (FKBPs), Pin1 binds a subset of phos.Ser/Thr-Pro-containing proteins using its protein-targeting WW domain and isomerizes only specific phos.Ser/Thr-Pro bonds, which cannot be effectively catalyzed by other known PPIases. […] The goal of this screen is to find small-molecule inhibitors of Pin1 using a fluorescence polarization competition assay.In the primary screen, a HiFluor-488-labeled peptide binds to the active site of Pin1 and can be displaced by compounds. […] To validate the hits using a different read-out, this Tamra binding assays was used against all the hits identified from the primary screen. […]
Briefly, 2 uL of Pin1 (all columns but column 3, which just receives buffer and serves as negative control) are dispensed into Greiner black solid bottom 1536-well assay plates. […] Finally, plates are transferred to a ViewLux high-throughput CCD imager (PerkinElmer), wherein end-point measurements of fluorescence polarization are acquired. […]

Peptidyl-prolyl cis-trans isomerase NIMA-interacting 1 (Homo sapiens), sequence (Q13526 whole entry, looked up, the tested form may be a part): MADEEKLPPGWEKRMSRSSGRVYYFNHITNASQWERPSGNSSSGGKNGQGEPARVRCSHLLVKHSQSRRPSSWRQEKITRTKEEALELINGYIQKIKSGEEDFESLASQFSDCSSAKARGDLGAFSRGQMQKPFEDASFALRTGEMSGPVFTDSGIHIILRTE

Take `Cc1cc2c(C(C)C)c(O)c(O)c(C=O)c2c(O)c1-c1c(C)cc2c(C(C)C)c(O)c(O)c(C=O)c2c1O`: the Potency is 1690 nM (active).
